Compound activity from PubChem BioAssay.
MITF inh – human MITF inhibition, primary screen. 0.91% of 650,000 active. O75030. inhibition, % at 2.6 µM. AlphaScreen MITF homodimerization, bead proximity signal; in the data active means inhibition above about 50%;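 further: 0% = vehicle wells with protein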
FBW7 act – activators of human E3 ligase FBW7; Q969H0; AlphaScreen FBW7–phospho-cyclin E peptide binding, activator screen; normalized activity (activation), % at 26.1 µM; 0.13% of 650,000 active; AID 1259310; in the data active means normalized activity above about 1.9%;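 further: purified mutant Fbw7 with reduced substrate affinity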
Target sequence (Q969H0 whole entry, looked up): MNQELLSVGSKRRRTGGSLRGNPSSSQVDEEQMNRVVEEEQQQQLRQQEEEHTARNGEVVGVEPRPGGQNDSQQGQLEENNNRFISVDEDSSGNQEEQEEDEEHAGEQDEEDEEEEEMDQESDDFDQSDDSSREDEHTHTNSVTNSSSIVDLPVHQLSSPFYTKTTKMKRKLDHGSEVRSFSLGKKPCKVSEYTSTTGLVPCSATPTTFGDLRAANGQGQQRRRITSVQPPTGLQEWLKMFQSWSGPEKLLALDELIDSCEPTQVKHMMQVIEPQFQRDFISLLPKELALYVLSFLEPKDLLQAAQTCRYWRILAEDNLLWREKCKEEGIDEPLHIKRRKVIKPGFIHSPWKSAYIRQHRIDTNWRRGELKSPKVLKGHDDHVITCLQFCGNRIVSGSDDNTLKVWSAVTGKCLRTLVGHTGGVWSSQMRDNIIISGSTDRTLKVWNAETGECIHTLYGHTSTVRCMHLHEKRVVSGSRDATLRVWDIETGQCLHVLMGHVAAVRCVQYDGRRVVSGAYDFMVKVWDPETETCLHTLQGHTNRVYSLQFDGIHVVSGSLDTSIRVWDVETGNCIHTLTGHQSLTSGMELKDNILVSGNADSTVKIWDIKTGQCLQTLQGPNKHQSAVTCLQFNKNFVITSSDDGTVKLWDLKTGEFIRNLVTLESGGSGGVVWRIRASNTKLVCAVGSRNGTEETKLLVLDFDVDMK
TEAD-YAP block – TEAD-YAP interaction inhibition; 1.4% of 640,000 active; inhibition, % at 9.12 µM; HEK-TIYL cells, TEAD-Gal4/YAP UAS-luciferase luminescence; in the data active means inhibition above about 32%;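 further: 0% = median of test compound wells and 100% = reference inhibitor wells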
GPR151 activ – human GPR151 activation; Q8TDV0; PathHunter beta-arrestin GPR151 cells, luminescence; activation, % at 11.2 µM; 1% of 650,000 active; in the data active means activation above about 4.9%;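 further: 0% = median of compound wells and 100% = cells with positive control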
* marks the source's active call; other numbers are inactive results. The list is not random: actives were taken first. Their share in the collection is about 3.5%.

How did O=C1Nc2ccccc2/C1=N/n1c(-c2ccccc2)nc2ccccc2c1=O do in these assays?
MITF inh: -3; FBW7 act: 0; TEAD-YAP block: 32*; GPR151 activ: 0

What do the screens show for `O=c1c2c(-c3ccccc3)csc2nc2c3ccccc3c(NCCCN3CCOCC3)nn12`?
MITF inh: 19; FBW7 act: 1; TEAD-YAP block: -4; GPR151 activ: 0

Results for O=C(Nc1ccc(Br)cc1)c1cc(S(=O)(=O)NCc2ccc(F)cc2)ccc1F ?
MITF inh: 8; FBW7 act: 0; TEAD-YAP block: -1; GPR151 activ: 4

What do the screens show for `O=C(Cn1nnc(-c2ccccc2)n1)Nc1ccc(F)c(Cl)c1`?
MITF inh: -12; FBW7 act: 0; TEAD-YAP block: 1; GPR151 activ: 2

How did Cc1ccc(/C=C2\SC(=S)N(/N=C/c3cc([N+](=O)[O-])ccc3O)C2=O)o1 do in these assays?
MITF inh: 74*; FBW7 act: -1; TEAD-YAP block: 3; GPR151 activ: 0

What do the screens show for `CN1CCN(c2ncn(-c3ccc(Nc4nccc(-c5cc(C#N)cc(N6CCCC(O)C6)c5)n4)cc3)n2)CC1` (stereo not given)?
MITF inh: -11; FBW7 act: 0; TEAD-YAP block: 62*; GPR151 activ: 1

How did O=C(Cc1ccc(Cl)cc1)NCc1cccs1 do in these assays?
MITF inh: 13; FBW7 act: 9.5*; TEAD-YAP block: 6; GPR151 activ: 2

Results for CC(C)Nc1cc(NCCO)c2noc3c2c1C(=O)c1ccccc1-3 ?
MITF inh: 43; FBW7 act: 0; TEAD-YAP block: 37*; GPR151 activ: -2

Results for CC(=O)Nc1nc(-c2ccc3c(c2)CCN3C(=O)C2CC2)c(C)s1 ?
MITF inh: 3; FBW7 act: 0; TEAD-YAP block: 75*; GPR151 activ: 1

Results for COc1ccc(CN2CCC(C(=O)O)CC2)cc1OC ?
MITF inh: 0; FBW7 act: 0; TEAD-YAP block: -3; GPR151 activ: -2

Results for CCCC(=O)N(CC(=O)Nc1sc2c(c1C(N)=O)CCCC2)C1CCCC1 ?
MITF inh: 17; FBW7 act: 1; TEAD-YAP block: -16; GPR151 activ: 1

How did CC1(C)Cc2ccccc2/C(=C/C(=O)Nc2ccccc2Br)N1 do in these assays?
MITF inh: 14; FBW7 act: 0; TEAD-YAP block: 7; GPR151 activ: 0

Results for COC(=O)c1c(NC(=O)c2ccc(Cl)cc2)sc2c1CCN(C(C)=O)C2 ?
MITF inh: -16; FBW7 act: 3.3*; TEAD-YAP block: 13; GPR151 activ: 0

Results for CCCSc1nnc2c(n1)OC(c1c(C)[nH]n(-c3ccccc3)c1=O)Nc1ccccc1-2 (stereo not given) ?
MITF inh: 61*; FBW7 act: 0; TEAD-YAP block: -37; GPR151 activ: 0

What do the screens show for `CC1(Cc2ccc(C(F)(F)F)o2)C(=O)Nc2ccc(-c3cccnc3)cc21` (stereo not given)?
MITF inh: 2; FBW7 act: 1; TEAD-YAP block: 40*; GPR151 activ: 1

Results for CCOc1ccccc1C(=O)N[C@H](C(=O)NC1CCCCC1)C(C)C ?
MITF inh: -5; FBW7 act: 0; TEAD-YAP block: -12; GPR151 activ: 1

How did COc1ccc(S(=O)(=O)Oc2ccccc2NC(C)=O)cc1C do in these assays?
MITF inh: -7; FBW7 act: 0; TEAD-YAP block: 45*; GPR151 activ: 1

What do the screens show for `O=C(N/N=C/c1ccc(Br)cc1)C1COc2ccccc2O1` (stereo not given)?
MITF inh: -5; FBW7 act: 0; TEAD-YAP block: 37*; GPR151 activ: 0

What do the screens show for `Cc1cc2c(c(=O)[nH]1)C(=O)O/C2=C\c1cccs1`?
MITF inh: -2; FBW7 act: 0; TEAD-YAP block: -8; GPR151 activ: -1

How did Cc1nn(C)c(C)c1CN(C)S(=O)(=O)c1ccc2ccccc2c1 do in these assays?
MITF inh: -2; FBW7 act: 0; TEAD-YAP block: 56*; GPR151 activ: 2

Results for O=C1CCCN1CCCNc1nc(N2CCN(c3ccccn3)CC2)nc2c1ncn2-c1ccsc1 ?
MITF inh: -7; FBW7 act: 0; TEAD-YAP block: 58*; GPR151 activ: -3

Results for COc1cc(/C=N/NC(=O)c2ccccc2C)c([N+](=O)[O-])cc1OC ?
MITF inh: -4; FBW7 act: 0; TEAD-YAP block: -20; GPR151 activ: 1

What do the screens show for `O=C(Nc1ccc2c(c1)OCO2)c1csc(NCc2ccc3c(c2)OCO3)n1`?
MITF inh: -2; FBW7 act: 0; TEAD-YAP block: -11; GPR151 activ: -1

What do the screens show for `Nc1ccc(C(=O)CC(=O)Nc2ccc(C(=O)O)cc2)cc1`?
MITF inh: -17; FBW7 act: 0; TEAD-YAP block: 9; GPR151 activ: 1

How did CCC(C)(C)c1ccc(OCCCC[n+]2cccc(C)c2C)c(C(C)(C)CC)c1 do in these assays?
MITF inh: -15; FBW7 act: 0; TEAD-YAP block: 88*; GPR151 activ: 1

How did CCOc1ccc(NC(=O)c2cc(OC)nc3ccccc23)cc1 do in these assays?
MITF inh: 6; FBW7 act: 0; TEAD-YAP block: 52*; GPR151 activ: -1

How did O=c1[nH]cnc2c1ncn2[C@@H]1O[C@H](CO)[C@@H](O)[C@H]1O do in these assays?
MITF inh: -4; FBW7 act: 0; TEAD-YAP block: -4; GPR151 activ: -1

How did Cc1nc2c(C)cccn2c1C(=O)NCc1ccc2c(c1)OCO2 do in these assays?
MITF inh: -11; FBW7 act: 0; TEAD-YAP block: 34*; GPR151 activ: -1

How did CCCCOc1ccc(C(=O)Nc2sc3c(c2C(=O)OCC)CCC3)cc1 do in these assays?
MITF inh: -7; FBW7 act: 0; TEAD-YAP block: -6; GPR151 activ: 0

How did Cc1nn(-c2ccccc2)c(Cl)c1C(=O)Nc1ccc(C(=O)NCc2cccnc2)cc1 do in these assays?
MITF inh: 25; FBW7 act: 0; TEAD-YAP block: 39*; GPR151 activ: -1

Results for CCc1ccccc1NC(=O)c1ccc(F)c(S(=O)(=O)N2CCc3ccccc3C2)c1 ?
MITF inh: -5; FBW7 act: 0; TEAD-YAP block: -3; GPR151 activ: 0

What do the screens show for `NCCOc1cc(C(=O)Nc2ccc3[nH]ncc3c2)ccn1`?
MITF inh: 5; FBW7 act: 1; TEAD-YAP block: 72*; GPR151 activ: -1

Results for COc1ccc(N2C(=O)NC(=O)/C(=C/c3ccc(I)o3)C2=O)cc1 ?
MITF inh: 69*; FBW7 act: 0; TEAD-YAP block: 0; GPR151 activ: 0

What do the screens show for `O=C(c1cc(COc2ccc3ncccc3c2)on1)N1CCCC(OCc2ccccn2)C1` (stereo not given)?
MITF inh: 6; FBW7 act: 0; TEAD-YAP block: 39*; GPR151 activ: 2

Results for Cn1c(=O)oc2cc(S(=O)(=O)N3CCc4ccccc43)ccc21 ?
MITF inh: 9; FBW7 act: 0; TEAD-YAP block: 50*; GPR151 activ: 0
